Measured values as given in PubChem BioAssay (EPA / NIEHS).
Records with an inconclusive call do not appear. Active and inactive are the calls of the source. The calls were made as follows, unless noted: active = hit-call score of the fitted dose curve at least 0.9, where 1 is the maximum; inactive = score below 0.9.

Legend:
[1] = ACEA_ER_80hr: ACEA Biosciences xCELLigence Real-Time Cell Analysis on Estrogen Receptor Agonism for Proliferation (AID 2282667; active = hit-call score of the fitted dose curve at least 0.9, where 1 is the maximum); conditions: T47D proliferation, impedance (xCELLigence), 80 h
Method in brief: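 Estrogen-driven proliferation is captured as electrode impedance in T47D cells 80 h after compound addition. Test articles ran at 8 concentrations, 1:4 dilutions from 100 uM final, in two replicate plates.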

[2] = ATG_CRE_CIS: Attagene CIS-FACTORIAL HepG2 Assay for human cAMP Responsive Element (CRE) binding protein 3 (AID 2282926); conditions: HepG2 CRE cis-reporter, Attagene multiplexed mRNA; actives raise or lower the signal
Method in brief: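 Transfected HepG2 were treated for 24 hours, then RNA was extracted and reporter cDNA amplified with sequence-specific primers. Labelled fragments were separated by capillary electrophoresis, and the CRE signal was fitted bidirectionally with DMSO as baseline.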

[3] = target: CCAAT/enhancer-binding protein beta (Homo sapiens) (UniProt P17676); assay: ATG_C_EBP_CIS: Attagene CIS-FACTORIAL HepG2 Assay for human CCAAT/Enhancer Binding Protein (C/EBP) beta (AID 2282927); conditions: HepG2 Attagene cis-factorial transcription factor reporter; actives raise or lower the signal
Method in brief: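 Endogenous C/EBPb-driven reporter transcripts measured in transfected human HepG2 cells at 24 h via RT-PCR and capillary electrophoresis of labelled fragments. Activity fitted in both directions relative to DMSO baseline.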

[4] = ATG_CMV_CIS: Attagene CIS-FACTORIAL HepG2 Assay for human CMV (Internal Marker) (AID 2282928); conditions: HepG2 CMV promoter reporter, transcription factor profiling; actives raise or lower the signal;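 also: endpoint acts as a background internal control marker rather than a target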
Method in brief: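 Cell system: HepG2, transiently transfected multiple reporter units under cis promoters. Exposure: 24 h. Detection: RT-PCR, FAM labeling, HpaI digestion, capillary electrophoresis. Analysis: bidirectional, DMSO baseline.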

[5] = ATG_DR4_LXR_CIS: Attagene CIS-FACTORIAL HepG2 Assay for human Liver X Receptor (LXR), DR4 submotif (AID 2282929); conditions: HepG2 Attagene DR4 cis-reporter, mRNA transcription; actives raise or lower the signal
Method in brief: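 The endpoint is DR4-element-driven reporter transcripts after 24 h chemical exposure of transfected HepG2 cells. These were measured via RT-PCR and capillary electrophoresis, and gain or loss of signal was fitted relative to DMSO controls.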

[6] = target: Aryl hydrocarbon receptor (Homo sapiens) (UniProt P35869); assay: ATG_Ahr_CIS: Attagene CIS-FACTORIAL HepG2 Assay for human Aryl Hydrocarbon Receptor (Ahr) (AID 2282930); conditions: HepG2 AhR cis-factorial reporter transcription; actives raise or lower the signal
Method in brief: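 Reporter mRNA levels, quantified by RT-PCR and fluorescent capillary electrophoresis, reflect endogenous AhR transcriptional activity in HepG2 cells carrying transfected cis-promoter reporter constructs. Readout at 24 h post-dose; gain or loss fitted against DMSO baseline.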

[7] = ATG_AP_1_CIS: Attagene CIS-FACTORIAL HepG2 Assay for human Activator Protein 1 (AP-1) (AID 2282931); conditions: HepG2 Attagene cis-factorial AP-1 reporter mRNA; actives raise or lower the signal
Method in brief: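 Readout is reporter transcript level from endogenous transcription factor activity, quantified by RT-PCR with fluorescent primer extension and capillary electrophoresis. Transiently transfected HepG2 cells, 24 h exposure. Curves fitted both directions versus DMSO.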

[8] = ATG_AP_2_CIS: Attagene CIS-FACTORIAL HepG2 Assay for human Activator Protein 2 (AP-2) (AID 2282932); conditions: HepG2 AP-2 cis-reporter, Attagene transcription factor profiling; actives raise or lower the signal
Method in brief: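 HepG2, transient MRTU transfection, cis-regulated reporters; 24 h compound exposure; RNA isolated, RT-PCR, 6-FAM labelling, HpaI digest, CE fluorescence. DMSO = negative control/baseline, bidirectional fit.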

[9] = ATG_BRE_CIS: Attagene CIS-FACTORIAL HepG2 Assay for human Bone Morphogenetic Protein (BMP) Response Element (BRE) (AID 2282933); conditions: HepG2 BMP response element reporter, Attagene transcription factor profiling; actives raise or lower the signal
Method in brief: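 HepG2 cells transiently transfected with CIS reporter units (endogenous TF activity, BMP response element), dosed 24 h. Reporter mRNA quantified by RT-PCR, fluorescent labelling and capillary electrophoresis; bidirectional fit vs DMSO baseline.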

[10] = target: Retinoic acid receptor alpha (Homo sapiens) (UniProt P10276); assay: ATG_DR5_RAR_CIS: Attagene CIS-FACTORIAL HepG2 Assay for human Retinoic Acid Receptor Alpha (RARE), DR5 submotif (AID 2282934); conditions: HepG2 Attagene cis-factorial RARE DR5 reporter, mRNA; actives raise or lower the signal;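 as to AC50: reporter responds to endogenous RAR alpha beta and gamma in HepG2 not RARA alone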
Method in brief: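 Reporter transcripts from a DR5-regulated unit, measured via RT-PCR plus capillary electrophoresis, reflect endogenous RAR activity in transiently transfected human HepG2 liver cells. Exposure lasted 24 h; gain or loss of signal scored against DMSO.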

[11] = target: Transcription factor E2F1 (Homo sapiens) (UniProt Q01094); assay: ATG_E2F_CIS: Attagene CIS-FACTORIAL HepG2 Assay for human E2F Transcription Factor 1 (AID 2282935); conditions: HepG2 Attagene cis-reporter, E2F reporter RNA transcripts; actives raise or lower the signal
Method in brief: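 Cis-element reporter mRNA induction in transiently transfected HepG2, 24 h exposure. Activity fitted in both directions relative to DMSO negative control.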

[12] = ATG_M_61_CIS: Attagene CIS-FACTORIAL HepG2 Assay for M61 Transcription Factor (Internal Marker) (AID 2282937); conditions: HepG2 Attagene CIS-FACTORIAL M61 internal marker reporter; actives raise or lower the signal
Method in brief: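 Readout is reporter mRNA by RT-PCR, fluorescent primer extension and capillary electrophoresis, with gain or loss fitted relative to DMSO. Transfected HepG2 cells carrying endogenous-TF-driven cis reporters were exposed to chemicals for 24 hours.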

[13] = ATG_EGR_CIS: Attagene CIS-FACTORIAL HepG2 Assay for human Early Growth Response 1 (EGR1) (AID 2282938); conditions: HepG2 Attagene CIS-FACTORIAL EGR reporter mRNA; actives raise or lower the signal
Method in brief: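 After 24 h compound exposure, RNA from reporter-transfected HepG2 cells was reverse-transcribed, PCR-amplified, fluorescently labelled and resolved by capillary electrophoresis. EGR1 reporter transcript changes, up or down, were fitted against DMSO, reflecting endogenous transcription-factor activity.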

[14] = ATG_M_19_CIS: Attagene CIS-FACTORIAL HepG2 Assay for M19 Transcription Factor (Internal Marker) (AID 2282939); conditions: HepG2 Attagene CIS-FACTORIAL M19 internal marker reporter; actives raise or lower the signal
Method in brief: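 HepG2 cells transiently transfected with cis-regulated multiplexed reporter units, dosed 24 h. Reporter mRNA quantified by RT-PCR and capillary electrophoresis; internal background marker fitted bidirectionally versus DMSO.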

[15] = ATG_ERE_CIS: Attagene CIS-FACTORIAL HepG2 Assay for Estrogen Response Element (ERE) (AID 2282940); conditions: HepG2 ERE cis-reporter, Attagene RNA transcript; actives raise or lower the signal
Method in brief: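 HepG2 cells transiently transfected with multiplexed cis-element reporter units, measuring endogenous transcription factor activity; ERE reporter mRNA quantified after 24 h exposure by RT-PCR, fluorescent labelling, HpaI digestion and capillary electrophoresis. Bidirectional change versus DMSO.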

[16] = ATG_Ets_CIS: Attagene CIS-FACTORIAL HepG2 Assay for human Erythroblast Transformation Specific (ETS) (AID 2282941); conditions: HepG2 ETS cis-reporter transcription, actives raise or lower the signal
Method in brief: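 After transient cis-reporter transfection, HepG2 cells receive test chemical for 24 h. Reporter mRNA levels, measured by RT-PCR and capillary electrophoresis fluorescence, are analysed bidirectionally relative to the DMSO baseline.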

[17] = target: Hepatocyte nuclear factor 3-beta (Homo sapiens) (UniProt Q9Y261); assay: ATG_FoxA2_CIS: Attagene CIS-FACTORIAL HepG2 Assay for human Forkhead box A2 (FOXA2) (AID 2282942); conditions: HepG2 cis-reporter transcription factor activity, 24 h; actives raise or lower the signal
Method in brief: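 Endogenous transcription factor activity is captured via cis-element-driven reporter transcripts in transfected HepG2. Total RNA taken at 24 h post-dosing; labelled RT-PCR products resolved by capillary electrophoresis. Gain or loss fitted versus DMSO.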

[18] = ATG_GATA_CIS: Attagene CIS-FACTORIAL HepG2 Assay for human GATA Binding Protein (AID 2282944); conditions: HepG2 GATA cis-element reporter, Attagene multiplex mRNA; actives raise or lower the signal
Method in brief: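 HepG2 cells transiently transfected with multiplexed cis-element reporter units measure endogenous GATA activity; after 24 h compound exposure, reporter mRNA quantified by RT-PCR and capillary electrophoresis. Changes fitted in both directions vs DMSO.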

[19] = ATG_E_Box_CIS: Attagene CIS-FACTORIAL HepG2 Assay for human Enhancer Box (E-box) (AID 2282936); conditions: HepG2 E-box cis-reporter transcription, actives raise or lower the signal
Method in brief: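 Cells: HepG2 (human liver), transient MRTU transfection. Exposure 24 h. RNA → oligo(dT) RT → PCR → 6-FAM label → HpaI → CE. Activity fitted both directions relative to DMSO.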

[20] = ATG_FoxO_CIS: Attagene CIS-FACTORIAL HepG2 Assay for human Forkhead box O (FoxO) (AID 2282943); conditions: HepG2 Attagene cis-reporter, FoxO element, mRNA; actives raise or lower the signal
Method in brief: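 Endogenous transcription factor activity read from multiplexed cis-promoter reporter transcripts in transiently transfected HepG2, 24 h after dosing. Reporter RNA measured via RT-PCR plus capillary electrophoresis of FAM-labeled products; gain or loss relative to DMSO.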

Measured: AC50

Chain of CCAAT/enhancer-binding protein beta (Homo sapiens) (P17676 whole entry, looked up, the tested form may be a part): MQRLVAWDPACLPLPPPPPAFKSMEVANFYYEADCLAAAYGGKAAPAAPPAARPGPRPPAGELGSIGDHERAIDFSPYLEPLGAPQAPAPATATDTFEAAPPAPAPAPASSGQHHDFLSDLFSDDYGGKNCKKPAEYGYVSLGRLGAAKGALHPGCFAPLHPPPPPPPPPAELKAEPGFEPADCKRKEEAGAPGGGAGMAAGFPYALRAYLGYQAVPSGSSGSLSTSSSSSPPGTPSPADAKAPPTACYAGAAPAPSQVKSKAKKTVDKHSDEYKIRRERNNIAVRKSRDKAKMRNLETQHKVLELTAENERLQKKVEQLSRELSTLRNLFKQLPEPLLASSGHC
Chain of Transcription factor E2F1 (Homo sapiens) (Q01094 whole entry, looked up): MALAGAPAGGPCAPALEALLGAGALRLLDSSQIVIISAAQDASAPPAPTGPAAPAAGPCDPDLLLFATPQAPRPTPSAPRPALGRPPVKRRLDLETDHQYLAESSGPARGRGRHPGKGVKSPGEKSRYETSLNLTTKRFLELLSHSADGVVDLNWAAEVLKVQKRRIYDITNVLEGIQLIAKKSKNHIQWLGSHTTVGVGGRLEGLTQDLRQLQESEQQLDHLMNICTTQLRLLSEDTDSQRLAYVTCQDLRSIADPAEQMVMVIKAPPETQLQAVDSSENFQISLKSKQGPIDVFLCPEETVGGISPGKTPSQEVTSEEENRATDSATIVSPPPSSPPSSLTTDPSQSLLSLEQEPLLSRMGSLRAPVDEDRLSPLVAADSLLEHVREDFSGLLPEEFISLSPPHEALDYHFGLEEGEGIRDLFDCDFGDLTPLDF
Chain of Hepatocyte nuclear factor 3-beta (Homo sapiens) (Q9Y261 whole entry, looked up): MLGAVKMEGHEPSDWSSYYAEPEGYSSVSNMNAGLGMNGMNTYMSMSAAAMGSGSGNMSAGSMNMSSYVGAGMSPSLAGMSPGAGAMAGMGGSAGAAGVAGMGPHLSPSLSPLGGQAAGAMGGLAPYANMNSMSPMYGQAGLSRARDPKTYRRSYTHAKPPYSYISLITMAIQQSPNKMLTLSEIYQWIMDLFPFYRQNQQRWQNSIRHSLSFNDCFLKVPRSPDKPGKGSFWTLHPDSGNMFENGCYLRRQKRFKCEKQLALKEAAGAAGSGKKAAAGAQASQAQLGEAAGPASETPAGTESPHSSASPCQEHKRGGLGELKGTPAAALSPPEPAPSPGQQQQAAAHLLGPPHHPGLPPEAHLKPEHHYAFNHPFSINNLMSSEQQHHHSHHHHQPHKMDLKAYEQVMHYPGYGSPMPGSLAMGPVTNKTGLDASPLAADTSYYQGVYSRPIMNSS
Chain of Retinoic acid receptor alpha (Homo sapiens) (P10276 whole entry, looked up): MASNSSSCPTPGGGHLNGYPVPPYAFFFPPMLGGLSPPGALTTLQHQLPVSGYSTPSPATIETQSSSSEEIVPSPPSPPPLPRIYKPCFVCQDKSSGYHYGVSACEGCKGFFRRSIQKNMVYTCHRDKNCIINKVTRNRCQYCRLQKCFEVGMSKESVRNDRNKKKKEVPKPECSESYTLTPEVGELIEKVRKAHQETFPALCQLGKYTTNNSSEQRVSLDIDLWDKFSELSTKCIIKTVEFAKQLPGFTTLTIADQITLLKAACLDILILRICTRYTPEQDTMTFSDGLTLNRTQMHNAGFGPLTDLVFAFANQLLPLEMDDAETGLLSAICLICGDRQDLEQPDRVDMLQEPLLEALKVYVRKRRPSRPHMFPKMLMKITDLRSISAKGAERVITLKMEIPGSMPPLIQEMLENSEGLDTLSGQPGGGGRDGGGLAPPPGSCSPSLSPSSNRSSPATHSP
Chain of Aryl hydrocarbon receptor (Homo sapiens) (P35869 whole entry, looked up): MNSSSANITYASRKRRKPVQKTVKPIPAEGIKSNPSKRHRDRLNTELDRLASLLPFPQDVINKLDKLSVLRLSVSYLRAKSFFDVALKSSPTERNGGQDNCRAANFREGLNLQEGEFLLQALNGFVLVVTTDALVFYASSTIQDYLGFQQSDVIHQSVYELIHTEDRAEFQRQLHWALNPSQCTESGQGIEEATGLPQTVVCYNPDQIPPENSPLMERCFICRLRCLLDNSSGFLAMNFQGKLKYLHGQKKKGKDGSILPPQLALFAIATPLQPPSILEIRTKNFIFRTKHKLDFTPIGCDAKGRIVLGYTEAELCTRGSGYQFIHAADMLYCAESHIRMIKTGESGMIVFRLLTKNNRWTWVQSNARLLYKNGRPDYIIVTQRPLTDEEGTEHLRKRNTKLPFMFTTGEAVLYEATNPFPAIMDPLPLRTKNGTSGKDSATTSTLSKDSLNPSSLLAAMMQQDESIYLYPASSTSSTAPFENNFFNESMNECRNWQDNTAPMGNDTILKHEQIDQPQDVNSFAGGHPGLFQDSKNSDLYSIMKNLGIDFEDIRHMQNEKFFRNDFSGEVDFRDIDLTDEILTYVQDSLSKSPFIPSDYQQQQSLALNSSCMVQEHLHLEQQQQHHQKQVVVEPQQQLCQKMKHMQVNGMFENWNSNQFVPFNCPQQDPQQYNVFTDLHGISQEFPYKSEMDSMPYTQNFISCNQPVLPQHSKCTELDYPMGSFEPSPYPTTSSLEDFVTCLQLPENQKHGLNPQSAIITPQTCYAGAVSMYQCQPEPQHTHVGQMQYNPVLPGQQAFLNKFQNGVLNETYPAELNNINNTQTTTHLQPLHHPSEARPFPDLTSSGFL

CC1CCC(C(C)(C)S)C(=O)C1 (centres undefined)
not listed: [19] | [20]
inactive: all other assays above

Nc1ccnc(=O)[nH]1
not listed: [16] | [20]
inactive: all other assays above

CCCCCCCCCCCCCc1ccccc1
not listed: [12]
inactive: all other assays above

CC(C)(CO)COC(=O)C(C)(C)CO
not listed: [16]
inactive: all other assays above

CCCCNS(=O)(=O)c1ccccc1
not listed: [19]
inactive: all other assays above

Cn1ccnc1
not listed: [18] | [19]
inactive: all other assays above

COc1nccnc1CC(C)C
not listed: [16]
inactive: all other assays above

c1ccc(Nc2cccc3ccccc23)cc1
inactive: [1] | [5] | [6] | [8] | [19] | [12] | [17]
active: [2] 48.3 µM | [3] 45.7 µM | [4] 33.4 µM | [7] 53.7 µM | [9] 49.2 µM | [10] 33.4 µM | [11] 33.4 µM | [13] 46.8 µM | [14] 47.9 µM | [15] 2.06 µM | [20] 53.2 µM

CCN1CCCC1=O
not listed: [16] | [18]
inactive: all other assays above

Nc1cccc(N)n1
active: [6] 52.3 µM
not listed: [12]
inactive: all other assays above

CCCCNC(=S)NCCCC
not listed: [18] | [19] | [20]
inactive: all other assays above

Fc1ccc(Br)cc1
active: [15] 21.1 µM
not listed: [19]
inactive: all other assays above

Oc1c(Cl)cc(Cl)c(Cl)c1Cl
active: [1] 10.5 µM | [9] 100 µM | [13] 100 µM
not listed: [19]
inactive: all other assays above

Cc1ccc(S(=O)(=O)N=C=O)cc1
not listed: [20]
inactive: all other assays above
